{"source": "paper PMC12136788", "binders": {"B1": {"name": "ENSG00000069329:stop:overlap|stop_codon|ENSG00000069329|stop_codon|NA|stop_codon (ssRNA)", "RNA": "GGGAGUUCUACAGUCCGACGAUCUGGAGAAGGGGCCCCACAGACCGUUCGGGAUUAAGACCAGCCCGAUUUGGCCUGCGGGAUAGGGGACAGCAGGAGGAAGGCCGCGGGCAGGCUGAUCCGGGCCGGGGUGGGCGGCGGCUCCAACAGAGGAUUGAGCAUCA"}, "B2": {"name": "chr16:58599380:58599482:-|5pUTR|ENSG00000125107|unk|total|mutant (ssRNA)", "RNA": "GGGAGUUCUACAGUCCGACGAUCCAGAACAGAGUAAGACCCCUGGUAAAGAAGAACUGAAGAUAUUAUACAGAUACCAGAUACCGCCUAAUUACAAAGAAAGCAUUAACCUGCCUCUGAGGUGACUAAAGGGGAAUAAUGGUGCAACAGAGGAUUGAGCAUCA"}, "B3": {"name": "chr11:113276125:113276317:+|3pUTR|ENSG00000149294|msi1|FALSE|unique (ssRNA)", "RNA": "GGGAGUUCUACAGUCCGACGAUCGUCCGUGUAAAAUAGCUGCCUUUUAUUUUUUAAGGUAACAAAUACCACCUAGAGGUAGGUAGGAUCAUCCCACGCUUGCUUUAGCACAGGACAACUUUACAAAACAUGAUUGUUUACAGCCAACAGAGGAUUGAGCAUCA"}, "B4": {"name": "chr14:53038166:53038268:-|3pUTR|ENSG00000100523|unk|total|mutant (ssRNA)", "RNA": "GGGAGUUCUACAGUCCGACGAUCGAGCUUUUGGCAGAGUCUUCGGGGUUUUCCCGGUAUAAAAUCAUAUCAGCGAAGAGAGCCCGUUUGAUUUCUUUUCCCAGUUGGAUGCCUUUUAUUUAUUUCUCUUGCCUGAUUGCUCUACAACAGAGGAUUGAGCAUCA"}, "B5": {"name": "chr2:39051162:39051270:-|CDS|ENSG00000115904|unk|total|mutant (ssRNA)", "RNA": "GGGAGUUCUACAGUCCGACGAUCAAAUAUAUUCCGUCGCACCGCCGAUAUACAUGAACUCCGUGUAAAGUUACUGGGCCAUACCGAAGAUACAGCCGAAAUGACAGAUGAAGGCAGUCCCCAUCCACCCGCCGGAAGCUGCUUCAACAGAGGAUUGAGCAUCA"}, "B6": {"name": "chr9:96818597:96818698:-|CDS|ENSG00000196597|unk|FALSE|unique (ssRNA)", "RNA": "GGGAGUUCUACAGUCCGACGAUCGGAGAAACCAUUCGAAUGUCAUGAAUGUGGGAAAUCUUUUAACUAUAAGUCAAUCCUCAUAGUGCAUCAGAGAACUCACACAGGGGAGAAACCUUUUGAAUGUAAUGAAUGCGGGAAAUCCAACAGAGGAUUGAGCAUCA"}, "B7": {"name": "chr10:128104542:128104643:-|CDS|ENSG00000148773|msi1|total|mutant (ssRNA)", "RNA": "GGGAGUUCUACAGUCCGACGAUCAAGUGAUGAGAAAAAUAUCAACACAUUUGUGGAAACUCCAGUGCAGAAACUGGACCUGCCCGGAAAUUUACCUGGCAGCAAGAGACAGCCACAGACUCCUAAGGAAAAGGCUGAGGCUCUCAACAGAGGAUUGAGCAUCA"}, "B8": {"name": "chr4:138167974:138168075:-|3pUTR|ENSG00000151012|msi1|total|mutant (ssRNA)", "RNA": "GGGAGUUCUACAGUCCGACGAUCCACAAAAUCUGCAUUGUCCAUGUGAGUAAAGUAAAAUAAUUCCUGUUAUUUUUUUCUGUCCGAAAUAAGUAUGGAGGAUAUGUUUUUAAAAAUUUAUGAGUUAAUUGAAAUAUCCAUAUACAACAGAGGAUUGAGCAUCA"}, "B9": {"name": "chr5:38481646:38481747:-|CDS|ENSG00000113594|unk|total|mutant (ssRNA)", "RNA": "GGGAGUUCUACAGUCCGACGAUCCAGACCUCAGGCCAAUGUAAAUACAUGGAAUUCCGUGUCUCCAGACUCUCCCCGAUCCACCGACAGCAACAGUGAGAUUGUCUCAUUUGGAAGUCCAUGCUCCAUUAAUUCCCGACAAUUCAACAGAGGAUUGAGCAUCA"}, "B10": {"name": "chr13:69700593:69701701:-|three_prime_utr|ENSG00000150361|control|control|control (ssRNA)", "RNA": "GGGAGUUCUACAGUCCGACGAUCUUGAAUGGCAAGAAUGAGAACUUCCAGAGAUGAAAACUCUUCAAGAACAAGGAUCUCUGUAGCGUUACCUACUGAUGUUGAAAGAGUUAGUAGAUCAAACAGAAUAGUAGGAAACAAGAACAACAGAGGAUUGAGCAUCA"}, "B11": {"name": "ENSG00000198589:be:win_251|CDS|ENSG00000198589|bound_else_gene|NA|bound_elsewhere_windowed (ssRNA)", "RNA": "GGGAGUUCUACAGUCCGACGAUCUCAUUAUCCAAGAAGGUGAGAGUAUUAACUGCAUGGUGGACCUACUGGAAAAAUGUGACAUUACGUGCCAAGCAGAAGUCUGGAGCAUGUUUACAGCCAUUCUGAAGAAAAGCAUACGGACAACAGAGGAUUGAGCAUCA"}, "B12": {"name": "chr11:27368498:27368690:-|CDS|ENSG00000205213|msi1|FALSE|unique (ssRNA)", "RNA": "GGGAGUUCUACAGUCCGACGAUCACCCCUUUGUUUGCCAUUUCCUACAGGUGAAACGCCAUCAUUAGGAUUCACUGUAACGUUAGUGCUAUUAAACUCACUAGCAUUUUUAUUAAUGGCCGUUAUCUACACUAAACUAUACUGCAACAGAGGAUUGAGCAUCA"}, "B13": {"name": "chr7:123692404:123692516:-|CDS|ENSG00000106299|unk|FALSE|unique (ssRNA)", "RNA": "GGGAGUUCUACAGUCCGACGAUCCCUGCCUUCUGAUGGGGACCAUCAGGUUCCAACUACUGCAGGAAACAAAGCAGCUCUUUUAGAUCAAAUUAGAGAGGGUGCUCAGCUAAAAAAAGUGGAGCAGAACAGUCGGCCAGUGUCCAACAGAGGAUUGAGCAUCA"}, "B14": {"name": "chr5:139396562:139396955:-|CDS|ENSG00000170469|control|control|control (ssRNA)", "RNA": "GGGAGUUCUACAGUCCGACGAUCAGGGGUCCACAAGGUGGGGGCUUGUAGCCUAGGGGAGGAGCUGGGUCUUUGUUGUCUGGUAGGCACCACCGCUUCCUUUGGGUAUUUAAUCCCUUCCUAUAUAAACAGCCCUGGUUACCCCAACAGAGGAUUGAGCAUCA"}, "B15": {"name": "ENSG00000070961:be:win_6151|3pUTR|ENSG00000070961|bound_else_gene|NA|bound_elsewhere_windowed (ssRNA)", "RNA": "GGGAGUUCUACAGUCCGACGAUCCAAUCACUUUUUCUCUUUUAUCCUCUAACCAAAAAAUUGUUUAAUUUUGCAUCCCAAAUGUUUUUAAUCUUUGUAUAUUUUUUAAAAAUCCUUUUCUCCUCAUCAUUGCCUUUUUUGUGGCAACAGAGGAUUGAGCAUCA"}, "B16": {"name": "chr1:113764432:113764533:-|3pUTR|ENSG00000081019|msi1|total|mutant (ssRNA)", "RNA": "GGGAGUUCUACAGUCCGACGAUCAAAAUAUUCUGAAACCGGUUAAAUCUUAUAUAAAUAUUACUUUGUGCAAUAUUGUUGUGCCGUUAAAUGCAUAUCCGCAAAGUACCGAGGUCACUGUGUAAACCGACCGAAAAGUAACCACAACAGAGGAUUGAGCAUCA"}, "B17": {"name": "chr10:113908677:113908778:+|3pUTR|ENSG00000196865|unk|total|mutant (ssRNA)", "RNA": "GGGAGUUCUACAGUCCGACGAUCAGCUAUGCUCCUUACUUACUUCUUUUAUUAUAAACAAAUUCCUUUGCUUUGGCUGAUACCCGCUGAGUCAUUGAUCAUCAUUGGUACCAUGAUAUUGUAAUCUAUGCUGCUAUUUGGCACCAACAGAGGAUUGAGCAUCA"}, "B18": {"name": "chr8:94436494:94436868:-|CDS|ENSG00000265817|control|control|control (ssRNA)", "RNA": "GGGAGUUCUACAGUCCGACGAUCAAUAGUAGAAAAGAAUAGAUGUUGGGAUAUCAUAGCAGUUAACUAUAAUGCAAUUGGAGUAGACCGCCCUCCUCGAACAGCACAGGGCCUACGCACCCUUUAUAAAAGGCUCAAAGAAUACAACAGAGGAUUGAGCAUCA"}, "B19": {"name": "chr6:75256125:75256201:-|CDS_3pUTR|ENSG00000112697|msi1_unk|FALSE|overlapping (ssRNA)", "RNA": "GGGAGUUCUACAGUCCGACGAUCUUUGGGGAUUGCUUACAUCGCUGUUGGAUCCAUCUCCUUCCUUCUGGGAGUUGUACUGCUAGUAAUUAAUCAUAAAUAUAGAAACAGUAGUAAUACAGCUGACAUUACCAUUUAAUUUUACAACAGAGGAUUGAGCAUCA"}, "B20": {"name": "chr5:113019263:113019364:+|3pUTR|ENSG00000172795|msi1|FALSE|unique (ssRNA)", "RNA": "GGGAGUUCUACAGUCCGACGAUCCUCAACUGUGAAUGAAAUUUAGAAAGAUAAUUCUUCAGCAGUUGGUUGAUUAGAUGGGUUAGUGCUUUUGGAAUAUAUAACAGUAGACUUGUAUUCUUUAUGCACUAUACAUAUGAUACGCAACAGAGGAUUGAGCAUCA"}, "B21": {"name": "ENSG00000070961:be:win_6101|3pUTR|ENSG00000070961|bound_else_gene|NA|bound_elsewhere_windowed (ssRNA)", "RNA": "GGGAGUUCUACAGUCCGACGAUCUAAAGAUCUUGGAUCCCAUUAUAUAGUAUGUAUAGCUGAAAUCUGUAAUUCAAUCACUUUUUCUCUUUUAUCCUCUAACCAAAAAAUUGUUUAAUUUUGCAUCCCAAAUGUUUUUAAUCUCAACAGAGGAUUGAGCAUCA"}, "B22": {"name": "chr1:229632307:229632408:+|CDS|ENSG00000135763|unk|total|mutant (ssRNA)", "RNA": "GGGAGUUCUACAGUCCGACGAUCAUUUUAUAAGAAAAAGCUUGAACUGAAGGAAGAUAUUGUUGAAAGGCUUUGGAUCUAUACCGAUAACAUUUUACACCGCAGAAAAUUGCAGAAUCUCCUCAAGAAUGGAAAGACCAUUAACAACAGAGGAUUGAGCAUCA"}, "B23": {"name": "chr1:113764432:113764533:-|3pUTR|ENSG00000081019|msi1|FALSE|bound_elsewhere (ssRNA)", "RNA": "B16 RNA with C38U, C39A, C83U, C84A, C98U, C99A, C108U, C109A, C130U, C131A"}, "B24": {"name": "chr6:75256125:75256201:-|CDS_3pUTR|ENSG00000112697|msi1_unk|total|mutant (ssRNA)", "RNA": "B19 RNA with U83C, A84C, U102C, A103C, U111C, A112C"}, "B25": {"name": "chr11:101473508:101473773:-|CDS|ENSG00000137672|control|control|control (ssRNA)", "RNA": "GGGAGUUCUACAGUCCGACGAUCUCCUCAAAUAAUAUCUGAAGGUCUUUAUGCAAUUGCUGUAGUUUUAAGUUUCUCUAGGAUAGCUUAUAUUUUACCAGCAAAUGAAAGCUUUGGACCUCUGCAGAUAUCACUUGGAAGAACCAACAGAGGAUUGAGCAUCA"}, "B26": {"name": "chr10:92030311:92030412:+|3pUTR|ENSG00000095564|unk|FALSE|unique (ssRNA)", "RNA": "GGGAGUUCUACAGUCCGACGAUCAUAUAAGAUUGAAACUGUAAAAUAUAUGCAACUGUGUGUUAUUUGUAGGAAAUGGUCACUAGAAAGAGCAAAAGAUUAUUCAGGUAUACAGGUUUUUUUUCAUUGUUUAGGAUUUUAACUCAACAGAGGAUUGAGCAUCA"}}, "note": "Positions count from the first letter of the chain named. Over roughly 5,800 sequences, “enrichment r” has its median near 0.54; the highest 2% begin near 16. The entries come from a sample that favours the highest values as a whole.", "data": [{"biological_target": "MSI1 full-length (mouse, UniProt Q61474 1-362)", "sequence (Q61474 whole entry)": "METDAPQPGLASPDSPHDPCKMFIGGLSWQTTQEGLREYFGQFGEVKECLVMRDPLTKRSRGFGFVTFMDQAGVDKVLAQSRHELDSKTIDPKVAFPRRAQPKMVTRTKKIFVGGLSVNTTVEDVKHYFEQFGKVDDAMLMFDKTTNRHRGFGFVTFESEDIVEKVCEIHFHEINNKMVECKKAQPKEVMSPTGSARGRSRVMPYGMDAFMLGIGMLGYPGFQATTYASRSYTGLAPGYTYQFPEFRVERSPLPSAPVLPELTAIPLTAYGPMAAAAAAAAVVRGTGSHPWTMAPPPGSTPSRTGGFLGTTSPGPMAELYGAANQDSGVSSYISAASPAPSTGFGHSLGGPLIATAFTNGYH", "assay": "nsRBNS (natural sequence RNA bind-n-seq); RBNS binding buffer (assumed for nsRBNS): 25 mM Tris pH 7.5, 150 mM KCl, 3 mM MgCl2, 0.01% Triton X-100, 500 ug/ml BSA, 20 U/ml SUPERase-In, 4 C; UNK is unkempt and MSI1 is Musashi-1; names of the RNAs are library labels; protein concentration not given here; high values mean tight binding", "units": {"binding signal": "enrichment R"}, "values": [{"binder": "B1", "binding signal": 0.367}, {"binder": "B2", "binding signal": 0.791}, {"binder": "B3", "binding signal": 0.716}, {"binder": "B4", "binding signal": 0.36}, {"binder": "B5", "binding signal": 0.566}, {"binder": "B6", "binding signal": 0.426}, {"binder": "B7", "binding signal": 0.365}, {"binder": "B8", "binding signal": 0.651}, {"binder": "B9", "binding signal": 0.459}, {"binder": "B10", "binding signal": 4.13}, {"binder": "B11", "binding signal": 0.303}, {"binder": "B12", "binding signal": 1.09}, {"binder": "B13", "binding signal": 0.703}, {"binder": "B14", "binding signal": 1.74}, {"binder": "B15", "binding signal": 3.25}, {"binder": "B16", "binding signal": 0.583}, {"binder": "B17", "binding signal": 3.24}, {"binder": "B18", "binding signal": 28.2}, {"binder": "B19", "binding signal": 18.4}, {"binder": "B20", "binding signal": 1.92}, {"binder": "B21", "binding signal": 30}, {"binder": "B22", "binding signal": 0.623}, {"binder": "B23", "binding signal": 51.3}, {"binder": "B24", "binding signal": 0.387}, {"binder": "B25", "binding signal": 1.39}, {"binder": "B26", "binding signal": 6.54}]}]}
